Source: PubChem BioAssay
The source made the active and inactive calls.

Assays:
[1] = small molecules captured by biotinylated probe aFSTL3 – biochemical, small-molecule microarray, fluorescence 635/667, stem cell growth factor project, primary screen (AID 1064); conditions: higher = more signal;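 also: measures binding of the biotinylated anti-FSTL3 antibody to printed compounds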
[2] = binders from COS7 lysate, DM2A8 probe, primary screen, torsin A project, cell lysate, small-molecule microarray, fluorescence 635/667 (AID 1065); conditions: higher = more signal, COS7 lysate expressing mutant human TOR1A
[3] = small molecules captured by biotinylated probe aFGF2 – biochemical, small-molecule microarray, fluorescence 635/667, stem cell growth factor project, primary screen (AID 1067); conditions: higher = more signal;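 also: measures binding of biotinylated aFGF2 protein to printed compounds on slides; z-score merges feature fluorescence and signal-to-noise across triplicate slides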
[4] = small molecules captured by biotinylated probe aFGF10 – biochemical, small-molecule microarray, fluorescence 635/667, stem cell growth factor project, primary screen (AID 1071); conditions: higher = more signal;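 also: score merges 667 nm spot intensity and signal to noise from triplicate slides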
[5] = target: Neurogenic locus notch homolog protein 2 (Homo sapiens) (UniProt Q04721); assay: small molecules binding Notch2 protein – biochemical, small-molecule microarray, 635 nm fluorescence, stem cell growth factors, primary screen (AID 1073); conditions: higher = more signal
[6] = target: Pro-neuregulin-1, membrane-bound isoform (Homo sapiens) (UniProt Q02297); assay: small molecules binding neuregulin-1 protein – biochemical, small-molecule microarray, fluorescence 635/667, psychiatric disease protein project, primary screen (AID 1075); conditions: NRG1 binding, 635 nm fluorescence, higher = more signal;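 also: score combines 667 nm spot fluorescence with signal to noise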
[7] = test system: Neuregulin-1 EGF-like domain; assay: small molecules binding NRG1 EGF domain – biochemical, small-molecule microarray, 635 nm fluorescence, primary screen (AID 1081); conditions: higher = more signal;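 also: binding of the protein to compounds printed on small-molecule microarray slides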
[8] = FRG1 expression reporter modulators in myotubes – cell-based, C2C12 myotubes, firefly/Renilla luciferase, luminescence, FRG1 inhibition for FSHD, primary screen (AID 1084); conditions: FRG1 promoter luciferase, higher = more signal, called active from +8 up or from −8 down
[9] = small molecules captured by biotinylated probe aFST – biochemical, small-molecule microarray, fluorescence 635/667, stem cell growth factor project, primary screen (AID 1086); conditions: higher = more signal;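 also: score merges 667 nm fluorescence with signal-to-noise of each printed compound spot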
[10] = binders of probe aHhip on microarray, primary screen, stem cell growth factor project, biochemical, small-molecule microarray, fluorescence 635/667 (AID 1087); conditions: higher = more signal;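 also: score merges spot fluorescence at 667nm with spot signal to noise ratio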
[11] = test system: PRMT1 (protein arginine N-methyltransferase 1); assay: small molecules binding arginine methyltransferase PRMT1 – biochemical, small-molecule microarray, 635 nm fluorescence, primary screen (AID 1088); conditions: higher = more signal;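 also: binding of Prmt1 protein to compounds spotted on small-molecule microarray slides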
[12] = growth effects on S. cerevisiae YJM789 – YJM789 clinical isolate, OD600, 24 h, basal, primary screen (AID 1089); conditions: higher = more signal, called active from +8 up or from −8 down;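 also: growth of clinical yeast isolate S. cerevisiae YJM 789 seeded 1000 cells per well; test concentration not given here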
[13] = S. pombe growth modifiers, basal conditions – strain 972, OD600, 24 h, no modulator, primary screen (AID 1090);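 also: basal condition with compound alone and no growth modifier present; test concentration not given here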; conditions: S. pombe 972 growth, higher = more signal, called active from +8 up or from −8 down
[14] = budding yeast growth modifiers under rapamycin – strain BY4716, OD600, 96 h, primary screen (AID 1091); also: test concentration not given here; conditions: S. cerevisiae BY4716 + rapamycin, higher = more signal, called active from +8 up or from −8 down
[15] = target: Torsin-1A-interacting protein 2 (Homo sapiens) (UniProt Q8NFQ8); assay: small molecules binding lysate-expressed LULL1 – cell lysate, human LULL1 lysate, 635/667 nm fluorescence, primary screen (AID 1092); conditions: small-molecule microarray, hLULL1 lysate binding, 635 nm fluorescence; higher = more signal;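 also: probe is lysate of COS7 cells overexpressing human LULL1; score merges per-feature 667 nm fluorescence with signal-to-noise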
[16] = optical density change of DRC41 E. coli – strain DRC41, OD650, 24 h, E. coli filamentation project, primary screen (AID 1093);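 also: MC1000 strain lacking acrAB efflux and sulA so SOS filamentation is blocked; test concentration not given here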; conditions: E. coli DRC41 growth, higher = more signal, called active from +8 up or from −8 down
[17] = probe aLefty2 binding to arrayed compounds – biochemical, biotinylated probe, 635/667 nm fluorescence, primary screen (AID 1094); conditions: small-molecule microarray, higher = more signal;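 also: score merges spot fluorescence near 667 nm with spot signal-to-noise ratio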
[18] = test system: Noggin (protein binding on small-molecule microarray); assay: small molecules binding Noggin protein – biochemical, 635/667 nm fluorescence, primary screen (AID 1095); conditions: 635 nm fluorescence, higher = more signal;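 also: score merges 667 nm feature fluorescence with signal to noise over triplicate slides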
[19] = target: Neurogenic locus notch homolog protein 3 (Homo sapiens) (UniProt Q9UM47); assay: small molecules binding NOTCH3 protein – biochemical, 635/667 nm fluorescence, primary screen (AID 1096); conditions: small-molecule microarray, 635 nm fluorescence, higher = more signal
[20] = probe aEGFR binding to arrayed compounds – biochemical, biotinylated probe, 635/667 nm fluorescence, primary screen (AID 1097); conditions: small-molecule microarray, higher = more signal;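 also: probe is a biotinylated anti-EGFR antibody binding compounds printed on slides; score combines fluorescence near 667 nm and signal to noise of each spot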

Sequence of Neurogenic locus notch homolog protein 3 (Homo sapiens) (Q9UM47 whole entry, looked up): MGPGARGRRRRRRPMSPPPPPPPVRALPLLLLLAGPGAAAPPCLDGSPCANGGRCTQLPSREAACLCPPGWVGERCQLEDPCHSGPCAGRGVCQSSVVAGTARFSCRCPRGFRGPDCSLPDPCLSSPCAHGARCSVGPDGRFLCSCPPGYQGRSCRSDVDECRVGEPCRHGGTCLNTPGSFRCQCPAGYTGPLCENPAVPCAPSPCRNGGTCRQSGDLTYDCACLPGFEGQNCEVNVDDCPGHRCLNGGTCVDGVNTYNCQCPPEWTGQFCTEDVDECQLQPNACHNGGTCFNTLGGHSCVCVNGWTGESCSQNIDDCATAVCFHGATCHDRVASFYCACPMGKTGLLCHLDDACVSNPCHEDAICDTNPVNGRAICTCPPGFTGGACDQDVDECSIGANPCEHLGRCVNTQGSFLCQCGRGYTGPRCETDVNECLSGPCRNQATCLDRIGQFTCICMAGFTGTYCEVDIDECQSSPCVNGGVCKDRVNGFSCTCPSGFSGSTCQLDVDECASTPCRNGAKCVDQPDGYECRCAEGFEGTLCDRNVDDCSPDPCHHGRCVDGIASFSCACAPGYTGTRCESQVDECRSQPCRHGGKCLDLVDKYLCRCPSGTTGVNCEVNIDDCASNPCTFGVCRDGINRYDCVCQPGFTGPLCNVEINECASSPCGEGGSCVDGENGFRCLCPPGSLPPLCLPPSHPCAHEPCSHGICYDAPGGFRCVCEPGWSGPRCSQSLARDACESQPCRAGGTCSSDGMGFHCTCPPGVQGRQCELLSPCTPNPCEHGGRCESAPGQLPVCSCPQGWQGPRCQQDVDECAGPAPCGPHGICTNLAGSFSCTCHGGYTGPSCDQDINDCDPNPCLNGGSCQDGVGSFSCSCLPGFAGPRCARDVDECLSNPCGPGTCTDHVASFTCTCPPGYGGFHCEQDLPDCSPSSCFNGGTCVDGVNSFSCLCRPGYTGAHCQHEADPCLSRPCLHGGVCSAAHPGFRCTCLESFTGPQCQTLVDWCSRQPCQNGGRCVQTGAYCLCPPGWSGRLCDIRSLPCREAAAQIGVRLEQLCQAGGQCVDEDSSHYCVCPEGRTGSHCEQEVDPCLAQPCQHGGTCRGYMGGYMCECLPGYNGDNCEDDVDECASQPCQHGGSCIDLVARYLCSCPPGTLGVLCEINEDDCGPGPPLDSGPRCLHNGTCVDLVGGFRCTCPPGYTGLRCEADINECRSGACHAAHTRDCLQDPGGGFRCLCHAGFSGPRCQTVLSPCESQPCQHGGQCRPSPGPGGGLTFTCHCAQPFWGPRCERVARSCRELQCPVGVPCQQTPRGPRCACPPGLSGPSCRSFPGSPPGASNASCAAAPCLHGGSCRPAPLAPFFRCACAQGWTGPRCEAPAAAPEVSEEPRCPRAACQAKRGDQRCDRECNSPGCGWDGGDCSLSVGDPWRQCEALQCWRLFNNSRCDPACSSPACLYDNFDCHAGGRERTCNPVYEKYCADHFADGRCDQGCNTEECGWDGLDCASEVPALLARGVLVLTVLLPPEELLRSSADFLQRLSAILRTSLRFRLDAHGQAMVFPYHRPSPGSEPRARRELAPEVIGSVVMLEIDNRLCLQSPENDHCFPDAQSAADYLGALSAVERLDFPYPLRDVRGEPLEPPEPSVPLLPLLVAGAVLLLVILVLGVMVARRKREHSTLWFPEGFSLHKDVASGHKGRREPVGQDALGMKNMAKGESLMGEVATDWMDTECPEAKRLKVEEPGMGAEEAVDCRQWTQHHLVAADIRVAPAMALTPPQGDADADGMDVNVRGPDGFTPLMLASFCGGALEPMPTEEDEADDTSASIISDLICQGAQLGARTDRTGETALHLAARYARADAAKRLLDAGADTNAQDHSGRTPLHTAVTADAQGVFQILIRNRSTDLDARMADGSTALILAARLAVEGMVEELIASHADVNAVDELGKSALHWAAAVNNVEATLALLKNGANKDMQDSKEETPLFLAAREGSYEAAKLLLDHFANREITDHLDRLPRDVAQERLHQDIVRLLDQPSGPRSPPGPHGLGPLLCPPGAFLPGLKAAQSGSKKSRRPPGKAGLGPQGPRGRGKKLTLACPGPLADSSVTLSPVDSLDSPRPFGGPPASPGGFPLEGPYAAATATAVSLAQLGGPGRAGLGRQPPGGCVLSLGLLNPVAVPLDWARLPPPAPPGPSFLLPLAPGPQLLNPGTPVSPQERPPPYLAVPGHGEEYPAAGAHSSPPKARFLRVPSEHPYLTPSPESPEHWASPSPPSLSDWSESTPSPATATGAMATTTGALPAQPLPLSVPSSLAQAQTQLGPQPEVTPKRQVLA
Sequence of Torsin-1A-interacting protein 2 (Homo sapiens) (Q8NFQ8 whole entry, looked up): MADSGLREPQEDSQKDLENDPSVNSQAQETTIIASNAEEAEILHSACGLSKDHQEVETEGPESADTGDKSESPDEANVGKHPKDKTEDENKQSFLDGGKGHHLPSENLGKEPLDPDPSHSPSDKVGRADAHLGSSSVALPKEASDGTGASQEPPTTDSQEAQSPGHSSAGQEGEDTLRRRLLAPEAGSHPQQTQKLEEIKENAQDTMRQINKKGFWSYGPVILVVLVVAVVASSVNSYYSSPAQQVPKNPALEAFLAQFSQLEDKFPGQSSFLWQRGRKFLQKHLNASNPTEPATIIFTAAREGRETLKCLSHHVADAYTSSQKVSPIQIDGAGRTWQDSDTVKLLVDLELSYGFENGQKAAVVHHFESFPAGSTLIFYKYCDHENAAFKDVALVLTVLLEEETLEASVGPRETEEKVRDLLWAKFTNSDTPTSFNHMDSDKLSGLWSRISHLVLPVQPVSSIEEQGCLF
Sequence of Pro-neuregulin-1, membrane-bound isoform (Homo sapiens) (Q02297 whole entry, looked up, the tested form may be a part, canonical isoform): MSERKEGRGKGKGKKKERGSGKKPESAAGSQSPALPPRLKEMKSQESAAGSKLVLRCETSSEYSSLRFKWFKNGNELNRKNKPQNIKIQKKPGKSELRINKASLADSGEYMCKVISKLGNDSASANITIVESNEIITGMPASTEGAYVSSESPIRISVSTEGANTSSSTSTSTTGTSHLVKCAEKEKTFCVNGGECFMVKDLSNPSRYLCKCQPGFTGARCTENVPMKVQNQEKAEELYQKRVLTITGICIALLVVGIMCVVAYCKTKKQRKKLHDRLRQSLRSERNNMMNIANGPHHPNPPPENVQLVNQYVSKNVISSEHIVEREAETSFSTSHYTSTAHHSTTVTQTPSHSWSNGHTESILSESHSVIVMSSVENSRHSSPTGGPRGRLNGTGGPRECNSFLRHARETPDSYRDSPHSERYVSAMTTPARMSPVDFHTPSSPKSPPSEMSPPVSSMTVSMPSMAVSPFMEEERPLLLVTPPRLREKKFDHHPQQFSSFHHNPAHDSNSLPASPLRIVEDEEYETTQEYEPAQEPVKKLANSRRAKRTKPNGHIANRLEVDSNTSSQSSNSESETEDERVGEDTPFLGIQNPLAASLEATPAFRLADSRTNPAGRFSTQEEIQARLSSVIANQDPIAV

Cc1ccc(S[C@]2(C(=O)NCCCN(C)C)CC(=O)N(C(C)C)[C@@H]2c2ccc(CO)cc2I)cc1
composite z-score [1]: 0.052
composite z-score [2]: -0.54
composite z-score [3]: -0.0954
composite z-score [4]: -0.238
composite z-score [5]: -0.373
composite z-score [6]: 0.994
composite z-score [7]: 0.861
z-score [8]: -0.312 (inactive)
composite z-score [9]: -0.152
composite z-score [10]: -0.354
composite z-score [11]: 1.05
z-score [12]: -1.25 (inactive)
z-score [13]: -2.91 (inactive)
z-score [14]: -1.13 (inactive)
composite z-score [15]: 2.88
z-score [16]: 0.0601 (inactive)
composite z-score [17]: -0.0654
composite z-score [18]: -0.521
composite z-score [19]: -0.0055
composite z-score [20]: -0.142

NC(=O)[C@]1(Cc2ccccc2)N=C(c2ccc(OCCCO)cc2)O[C@@H]1c1ccccc1
composite z-score [1]: 0.207
composite z-score [2]: -0.911
composite z-score [3]: 0.0121
composite z-score [4]: 0.161
composite z-score [5]: 1.15
composite z-score [6]: 1.59
composite z-score [7]: 1.12
z-score [8]: -0.573 (inactive)
composite z-score [9]: 0.503
composite z-score [10]: -0.214
composite z-score [11]: 0.588
z-score [12]: -0.94 (inactive)
z-score [13]: -1.17 (inactive)
z-score [14]: -0.314 (inactive)
composite z-score [15]: 3.54
z-score [16]: -0.351 (inactive)
composite z-score [17]: 0.0781
composite z-score [18]: -0.165
composite z-score [19]: 0.658
composite z-score [20]: 0.0182

NC(=O)NCC#Cc1ccc2c(c1)[C@]1(C(=O)N2)[C@H](C(=O)NC[C@H](O)c2ccccc2)[C@H]2C(=O)O[C@H](c3ccccc3)[C@H](c3ccccc3)N2[C@@H]1c1ccccc1OCCO
composite z-score [1]: -0.226
composite z-score [2]: 0.0051
composite z-score [3]: -0.0934
composite z-score [4]: 0.0263
composite z-score [5]: -0.686
composite z-score [6]: 1.21
composite z-score [7]: 0.997
z-score [8]: -0.167 (inactive)
composite z-score [9]: 0.213
composite z-score [10]: -0.0994
composite z-score [11]: 1.53
z-score [12]: 1.41 (inactive)
z-score [13]: -0.133 (inactive)
z-score [14]: 2.44 (inactive)
composite z-score [15]: 2.35
z-score [16]: 2.02 (inactive)
composite z-score [17]: -0.186
composite z-score [18]: 0.307
composite z-score [19]: 0.927
composite z-score [20]: -0.167

[N-]=[N+]=Nc1ccccc1[C@H]1OC(c2ccc(OCCCO)cc2)=N[C@@]1(CCS(=O)(=O)c1ccccc1)C(=O)N1CCOCC1
composite z-score [1]: 1.84
composite z-score [2]: 0.962
composite z-score [3]: 0.45
composite z-score [4]: 1.13
composite z-score [5]: 1.7
composite z-score [6]: 1.66
composite z-score [7]: 1.27
z-score [8]: 5.15 (inactive)
composite z-score [9]: 1.53
composite z-score [10]: -0.372
composite z-score [11]: 1.55
z-score [12]: 1.17 (inactive)
z-score [13]: 0.403 (inactive)
z-score [14]: 4.39 (inactive)
composite z-score [15]: 3.1
z-score [16]: 1.1 (inactive)
composite z-score [17]: 0.766
composite z-score [18]: 0.245
composite z-score [19]: 1.09
composite z-score [20]: 0.561

C=CC[C@]1(C(=O)NCCN2CCOCC2)N=C(c2ccc(OCCCO)cc2)O[C@H]1c1ccccc1N=[N+]=[N-]
composite z-score [1]: 1.13
composite z-score [2]: 0.562
composite z-score [3]: 0.178
composite z-score [4]: 0.32
composite z-score [5]: 0.832
composite z-score [6]: 1.56
composite z-score [7]: 1.14
z-score [8]: 1.98 (inactive)
composite z-score [9]: 1.08
composite z-score [10]: 0.176
composite z-score [11]: 1.58
z-score [12]: -0.941 (inactive)
z-score [13]: -1.41 (inactive)
z-score [14]: -0.523 (inactive)
composite z-score [15]: 3
z-score [16]: 1.74 (inactive)
composite z-score [17]: 0.432
composite z-score [18]: 0.0879
composite z-score [19]: 0.991
composite z-score [20]: 0.509

Cc1ccc(C(C)CC(O)C2C=CC3C(=O)NC(=O)C3N2Nc2ccccn2)o1 (stereo not given)
composite z-score [1]: -0.0428
composite z-score [2]: 0.573
composite z-score [3]: -0.0951
composite z-score [4]: 0.174
composite z-score [5]: -0.0116
composite z-score [6]: 0.753
composite z-score [7]: 0.845
z-score [8]: 0.327 (inactive)
composite z-score [9]: 0.0821
composite z-score [10]: -0.249
composite z-score [11]: 1.09
z-score [12]: 0.633 (inactive)
z-score [13]: 0.0293 (inactive)
z-score [14]: 0.124 (inactive)
composite z-score [15]: 1.94
z-score [16]: 0.504 (inactive)
composite z-score [17]: -0.0225
composite z-score [18]: 0.312
composite z-score [19]: -0.233
composite z-score [20]: -0.0302

C=C(/C(=C/C[C@@H](OC(=O)c1ccncc1)c1ccc(CO)o1)c1cc(C(=O)OC)ccc1OC)C(C)C
composite z-score [1]: -0.441
composite z-score [2]: 1.46
composite z-score [3]: -0.0226
composite z-score [4]: 0.901
composite z-score [5]: 0.974
composite z-score [6]: 1.15
composite z-score [7]: 0.954
z-score [8]: -1.13 (inactive)
composite z-score [9]: 0.377
composite z-score [10]: 0.0373
composite z-score [11]: 1.53
z-score [12]: 0.523 (inactive)
z-score [13]: -1.28 (inactive)
z-score [14]: -0.414 (inactive)
composite z-score [15]: 2.47
z-score [16]: 0.481 (inactive)
composite z-score [17]: -0.129
composite z-score [18]: 0.855
composite z-score [19]: 1.03
composite z-score [20]: 0.0073

C=C(CCCC)C(=O)CC[C@H](OC(C)=O)c1ccc(CO)o1
composite z-score [1]: -0.282
composite z-score [2]: 0.0494
composite z-score [3]: -0.0985
composite z-score [4]: -0.0414
composite z-score [5]: -0.366
composite z-score [6]: -0.119
composite z-score [7]: 0.798
z-score [8]: -0.463 (inactive)
composite z-score [9]: -0.402
composite z-score [10]: -0.0994
composite z-score [11]: 1.47
z-score [12]: 1.04 (inactive)
z-score [13]: -1.43 (inactive)
z-score [14]: -0.181 (inactive)
composite z-score [15]: 0.616
z-score [16]: 1.38 (inactive)
composite z-score [17]: -0.0339
composite z-score [18]: 0.53
composite z-score [19]: 0.137
composite z-score [20]: -0.182

Cc1ccc(N2C(=O)c3ccccc3[C@](C)(C(=O)NCCN3CCOCC3)[C@@H]2c2ccc(CO)cc2)nc1
composite z-score [1]: 1.54
composite z-score [2]: -0.653
composite z-score [3]: -0.0249
composite z-score [4]: -0.112
composite z-score [5]: -1.41
composite z-score [6]: -0.819
composite z-score [7]: 0.0367
z-score [8]: 0.517 (inactive)
composite z-score [9]: -0.748
composite z-score [10]: -0.287
composite z-score [11]: -0.405
z-score [12]: 0.0623 (inactive)
z-score [13]: -0.822 (inactive)
z-score [14]: -0.324 (inactive)
composite z-score [15]: 1.04
z-score [16]: -1.4 (inactive)
composite z-score [17]: 0.0216
composite z-score [18]: -1.02
composite z-score [19]: -1.74
composite z-score [20]: -0.312
